For 44 sequences, binding signal results are on record in PMC7819943, “Rice protein-binding microarrays: a tool to detect cis-acting elements near promoter regions in rice”.

Whole data set: some 68,000 sequences, median “fluorescence intensity (a.u.)” near 9,100, cut for the highest 2% near 16,000. This excerpt belongs to a sample that is enriched for the highest values.

For this assay, the target named is OsWRKY34 (Oryza sativa, UniProt Q0JBA9 1-250). The assay can be described thus: protein-binding microarray (RPBM); PBS, 2% BSA, 51.3 ng/ul salmon testes DNA, 50 uM zinc acetate, 200 nM TF, 25 C, 1 h; high values mean tight binding. The settings on record: protein: recombinant; tags: N-terminal polyhistidine and DsRed monomer fusion (pET32a); label: CyDye5-dUTP incorporated in the synthesized complementary strand; 3' TTTTT single-stranded linker to array surface; dsDNA, one strand shown. Summed up: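 The binding signal is fluorescence intensity per array feature (arbitrary units). Readings came from an Axon 4000B scanner after a washed, 2% BSA-blocked, double-stranded custom Agilent array had been incubated for 1 h at 25 °C with 200 nM protein and 50 µM zinc acetate. The protein was a Ni–NTA-purified transcription factor fused N-terminally to polyhistidine and DsRed, expressed in E. coli BL21-CodonPlus.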
Chain of OsWRKY34 (Q0JBA9 entry or part of it): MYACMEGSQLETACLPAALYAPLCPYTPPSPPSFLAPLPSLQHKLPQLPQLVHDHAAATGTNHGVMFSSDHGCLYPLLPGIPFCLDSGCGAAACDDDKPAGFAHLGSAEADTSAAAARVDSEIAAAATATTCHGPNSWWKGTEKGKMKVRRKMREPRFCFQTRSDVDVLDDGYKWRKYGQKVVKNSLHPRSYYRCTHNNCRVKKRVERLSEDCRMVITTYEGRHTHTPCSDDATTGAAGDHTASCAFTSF
As for “GTCATTGTTTGGAGTGGAGTTTTGCTTAGATTAATCTGTCCGGAGTCACCTAGTGCAG”, the binding signal was 8860 fluorescence intensity (a.u.).

As to “TCGGTTTGTTTTTTTCCGGTTTATCTTCTTTCGGTTTTTTCGGAGTCACCTAGTGCAG”, the binding signal was 18500 fluorescence intensity (a.u.).

For “TGTTTATCTATTTTGTGTTGGTATTATTATTTCTTGTATACGGAGTCACCTAGTGCAG”, the binding signal was 8850 fluorescence intensity (a.u.).

Consider “TACTGTTGCTGCTAGTTCACCATTTGCGCATTTCCTCTTCCGGAGTCACCTAGTGCAG”, for which the binding signal is 11700 fluorescence intensity (a.u.).

Regarding “GTTTTGACTTTTTTTTCTAATAAAATTTCTTTTATGTTTGCGGAGTCACCTAGTGCAG”, the binding signal was 18600 fluorescence intensity (a.u.).

For “GGGCTTGCGATCGTGTTGTGTTGGGTTGGGTCTTGGGTTTCGGAGTCACCTAGTGCAG”, the binding signal is 29400 fluorescence intensity (a.u.).

Regarding “GATGGCCTTGACCATGCAGAAACAGGCATGGTTTCCTTCGCGGAGTCACCTAGTGCAG”, the binding signal is 64500 fluorescence intensity (a.u.).

Regarding “ATTTTATCCAACGTTTGACCATTCGTCTTATATAAAATATCGGAGTCACCTAGTGCAG”, the binding signal was 9960 fluorescence intensity (a.u.).

As to “GGGAGGGCAACTGAAGAGGAGTGGCGAGGGAGGGCTTTTGCGGAGTCACCTAGTGCAG”, the binding signal was 12200 fluorescence intensity (a.u.).

“TCATTTCTGTGTGTGTTTTGGAGGTGGGTGAGGGTCTGTTCGGAGTCACCTAGTGCAG”: the binding signal is 9920 fluorescence intensity (a.u.).

Regarding “CTGCCATCGCGTCGGCGTCGCGCCGCTGCCGTTGACCGTGCGGAGTCACCTAGTGCAG”, the binding signal is 16700 fluorescence intensity (a.u.).

“GACACATGAACTTTCAATTTTTCTATCACATCGTTCTAATCGGAGTCACCTAGTGCAG”: the binding signal was 8150 fluorescence intensity (a.u.).

In the case of “GTGGAGTTGCTTTCTCCTCCTCCTTGTTTGGGTTGGGTGCCGGAGTCACCTAGTGCAG”, the binding signal is 11900 fluorescence intensity (a.u.).

Consider “ACGGCATCAAATCTCTGTTTGTACATGTGCCCCTGTTCTTCGGAGTCACCTAGTGCAG”, for which the binding signal was 9440 fluorescence intensity (a.u.).

Regarding “TTTAACCTAAACCACATGTGAATTTCTTCTTATGTATTCCCGGAGTCACCTAGTGCAG”, the binding signal is 8700 fluorescence intensity (a.u.).

Take “CCATCATATTTGACTATTTTCAGGTGTTAGTTTGGACGATCGGAGTCACCTAGTGCAG”: the binding signal is 9210 fluorescence intensity (a.u.).

Regarding “CCGCATTTTAATGTATGACGTCATTGACTTTTCGATCAACCGGAGTCACCTAGTGCAG”, the binding signal is 10200 fluorescence intensity (a.u.).

In the case of “AGAGATGGTAGTGGTAAAGCGGAGGAGGGGTGGGGTGTTGCGGAGTCACCTAGTGCAG”, the binding signal is 16700 fluorescence intensity (a.u.).

For the sequence “TTTGTCGTTGCTTCCCTTCTTGGAGACCTTGCCTTGAAGACGGAGTCACCTAGTGCAG”, the binding signal was 8090 fluorescence intensity (a.u.).

With “TAGAGTGGTTGGTTGGGTACTTGGGTTGGGTTGGGTGGTCCGGAGTCACCTAGTGCAG”, the binding signal was 24300 fluorescence intensity (a.u.).

Consider “AAAAGCCGGTCTCCTTCATCTTCCCGTCCGTAAACCCTAACGGAGTCACCTAGTGCAG”, for which the binding signal is 10600 fluorescence intensity (a.u.).

Take “TATCCACATACCACCTCTCCATTGGACCACAGTTTCTCTCCGGAGTCACCTAGTGCAG”: the binding signal was 8340 fluorescence intensity (a.u.).

Turning to “CGAGGGAGAGGGGAGAGGGGAGTGCGGCGGGTGAGGCGGGCGGAGTCACCTAGTGCAG”, the binding signal was 9650 fluorescence intensity (a.u.).

Turning to “AGTACATGGGCTTTCCATAATTGGTTTATACGTGGTTATTCGGAGTCACCTAGTGCAG”, the binding signal was 8260 fluorescence intensity (a.u.).

Turning to “GTGGGCAGCGGCGGCGGCCGGTGGGAGGAGGGGAAGCATGCGGAGTCACCTAGTGCAG”, the binding signal was 8380 fluorescence intensity (a.u.).

Regarding “TTTCTAGATGTCTACGCGTTATCAGCATGTTGATGTCTACCGGAGTCACCTAGTGCAG”, the binding signal is 8460 fluorescence intensity (a.u.).

On to “CTTTCGCGTTTTCCTTGGGTTTGACAATGGGCTACATTGCCGGAGTCACCTAGTGCAG”, for which the binding signal was 9400 fluorescence intensity (a.u.).

Turning to “GTAAATCCGCTCCAATTGACTCTACCAACCCACCCGTGCTCGGAGTCACCTAGTGCAG”, the binding signal is 9420 fluorescence intensity (a.u.).

As to “AGACCAAGCCATATCACCTTATGTAATTTCTTTATGTGCTCGGAGTCACCTAGTGCAG”, the binding signal was 9010 fluorescence intensity (a.u.).

For the sequence “GAGGCGGGTGGGCGAGCTCCGGCGGCGGCGGGGTGGCCTTCGGAGTCACCTAGTGCAG”, the binding signal was 15800 fluorescence intensity (a.u.).

With “CCTTTCCAAGTCGGTCGGGGTAGCTGGGTTGTCTCGCCGGCGGAGTCACCTAGTGCAG”, the binding signal was 12300 fluorescence intensity (a.u.).

As to “AATAGATGACGTTGTTGACTTTTTCTCATATGTTTGACCACGGAGTCACCTAGTGCAG”, the binding signal was 13000 fluorescence intensity (a.u.).

For the sequence “GGTTATTTATTTTTATTGGTTTCCCCATTACTGTTGACAGCGGAGTCACCTAGTGCAG”, the binding signal was 8360 fluorescence intensity (a.u.).

Take “TGACTTTTTAGCATATGTTTGACCGTTCGTCTTATTCAAACGGAGTCACCTAGTGCAG”: the binding signal is 13600 fluorescence intensity (a.u.).

Regarding “GAATTTTTTTTTATCATCTTTGACGGGCACACAAATTTTACGGAGTCACCTAGTGCAG”, the binding signal was 8140 fluorescence intensity (a.u.).

For “TCTCTTTTCTCATTTTTTCGCTTGCCACATCATTTTCTATCGGAGTCACCTAGTGCAG”, the binding signal is 9600 fluorescence intensity (a.u.).

“ACCATGTAACGAGTAATCTTTTGACCTGTGCCACGTCATCCGGAGTCACCTAGTGCAG”: the binding signal was 9160 fluorescence intensity (a.u.).

Consider “GAGGAAACATCTATCCCGGTCAAAGCCTGAGCATGTACACCGGAGTCACCTAGTGCAG”, for which the binding signal is 8210 fluorescence intensity (a.u.).

With “TGGTTTTGGCAGCTGCTGTGTGCACTTGTGGGTTTTTTCTCGGAGTCACCTAGTGCAG”, the binding signal is 8960 fluorescence intensity (a.u.).

In the case of “CAGTTGGCCTGTTTGTTTGTTGGTTGTGATTAATCTGTGACGGAGTCACCTAGTGCAG”, the binding signal is 18800 fluorescence intensity (a.u.).

With “GCTGGGAGTTAGAACGGTGATCCATCTAGATGTAATGGTCCGGAGTCACCTAGTGCAG”, the binding signal was 8740 fluorescence intensity (a.u.).

As for “TGTGTACTATTTTTTCTACCGTTGGATACAAATATGAGGGCGGAGTCACCTAGTGCAG”, the binding signal was 8510 fluorescence intensity (a.u.).

For the sequence “ATGCTTGCCTTCTTCTTATTCTCCTTCCCTATGGTCTTCTCGGAGTCACCTAGTGCAG”, the binding signal is 8770 fluorescence intensity (a.u.).

With “ATGTATTGGTGTTATGCCTTCTGTTTATTTTATTTGCTCCCGGAGTCACCTAGTGCAG”, the binding signal is 8730 fluorescence intensity (a.u.).
